In the supplement of paper PMC6555819:

Assays:
Assay in all cases: PBM binding z-score (relative to random genomic background probes); higher = stronger binding; sequences stand for … in GC…GCGATTGACAGCGTAGAATGAAGG
[1] = tested on: FXR:RXRa (NR concentration 270 nM, RXRa partner concentration 90 nM)
Outline: (§1)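 For binding z-scores, the reference was random background probes on custom Agilent 4×180K protein-binding microarrays. These arrays were incubated 1 h with ligand-free nuclear receptor dimers in PBS pH 7.4, 2% milk, 0.02% Triton X-100, 1 mM DTT, 0.2 mg/mL BSA and 0.4 mg/ml salmon testes DNA. Fluorescence was scanned after antibody detection of each partner (one per run) and regression-normalized.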

[2] = tested on: LXRa:RXRa (NR concentration 270 nM, RXRa partner concentration 90 nM)
Outline: as §1

[3] = tested on: LXRa homodimer (NR concentration 270 nM)
Outline: as §1

[4] = tested on: LXRb:RXRa (NR concentration 270 nM, RXRa partner concentration 90 nM)
Outline: as §1

[5] = tested on: LXRb homodimer (NR concentration 270 nM)
Outline: as §1

[6] = tested on: PPARa:RXRa (NR concentration 270 nM, RXRa partner concentration 90 nM)
Outline: as §1

[7] = tested on: PPARg:RXRa (NR concentration 180 nM, RXRa partner concentration 90 nM)
Outline: as §1

[8] = tested on: PPARg:RXRa 270nM:90nM, anti-RXR (NR concentration 270 nM, RXRa partner concentration 90 nM)
Outline: as §1

[9] = tested on: PPARg:RXRa 30nM:10nM, anti-RXR (NR concentration 30 nM, RXRa partner concentration 10 nM)
Outline: as §1

[10] = tested on: PPARg:RXRa 90nM:30nM, anti-RXR (NR concentration 90 nM, RXRa partner concentration 30 nM)
Outline: as §1

| Sequence | PBM binding z-score [1] | PBM binding z-score [2] | PBM binding z-score [3] | PBM binding z-score [4] | PBM binding z-score [5] | PBM binding z-score [6] | PBM binding z-score [7] | PBM binding z-score [8] | PBM binding z-score [9] | PBM binding z-score [10] |
| --- | --- | --- | --- | --- | --- | --- | --- | --- | --- | --- |
| AGTCAAAGTTCACAAGGTAACGTAAGATTCAGCT | 6.12 | 5.7 | 3.55 | 3.65 | 1.1 | 4.75 | 6.96 | 6.42 | 3.67 | 5.78 |
| CAAACTAGGTCAATGGTCAAAGTCGAGCCAACCA | 3.39 | 2.76 | 0.566 | 2.15 | 0.29 | 5.6 | 9.78 | 8.03 | 7.9 | 8.7 |
| TAGCCTAGGTGAGATCGGGCCAGTATACGCTATA | -0.31 | -0.533 | -0.692 | -0.901 | -0.702 | -0.453 | 0.201 | -0.291 | -0.335 | -0.319 |
| CCTTACGGGTCACGAGGTTTTAGCACGACGAGCG | 6.33 | 4.19 | -0.186 | 3.4 | -0.145 | 5.72 | 6.51 | 6.3 | 2.95 | 4.7 |
| GCGACTGGGGCATTAGCAGGTTACCATAACTTAA | -0.284 | 0.0464 | 0.0141 | 0.936 | -0.458 | 0.973 | 0.712 | 0.609 | -0.0543 | 0.0308 |
| TGAATGAGGTCATAAGATCAGGGAACGTTGCAAA | 7.31 | 5.47 | 0.779 | 4.4 | 1.39 | 5.96 | 6.96 | 6.58 | 4.09 | 6.04 |
| CTACCAAGGTGAACGAGGTCGTTGATTACTATTC | 1.79 | 1.81 | 0.142 | 2.09 | -0.207 | 2.82 | 1.45 | 1.48 | 0.4 | 0.896 |
| ACTTACGGGTCAACGAGATTATAGCACGCGTATA | 6.86 | 4.16 | 0.415 | 3.82 | 1.09 | 5.71 | 5.29 | 5.21 | 2.2 | 4.07 |
| CAAACTAGGTCTCGAAAGGTCAAAGTCGAATGAC | 4.95 | 5.78 | 5.59 | 5.49 | 1.63 | 5.51 | 5.33 | 5.32 | 2.94 | 4.72 |
| CCAGACAGGTGAGAAGCTAACTCAGCCTCGATTA | -0.201 | -0.31 | -0.163 | -0.228 | -0.869 | 0.155 | 0.347 | 0.159 | -0.632 | -0.0205 |
| CGAACTAGATCAGAACAGGACAGTGAAGGATGAT | -0.267 | -0.369 | -0.16 | -0.794 | -0.0768 | -0.51 | 0.886 | -0.506 | 0.112 | -0.125 |
| CCTACTGGGCCATTCAGCGGTCATTGATCATATG | -0.0404 | 0.756 | 3.78 | 0.208 | -0.516 | 0.727 | 0.533 | 0.538 | -0.375 | 0.242 |
| ACTAGCAGCCCAAGGGTCACTCAAGATTAGTCCG | 2.27 | 2.63 | 0.353 | 2.75 | -0.34 | 3.14 | 2.69 | 3.61 | 1.43 | 3.21 |
| TCTCGGAGGACACGAAAGGACAGAGCTCGACATC | 0.793 | 0.0695 | -0.281 | -0.358 | -0.815 | -0.148 | 0.542 | 0.751 | 1.85 | 1.34 |
| TAGCCTAGGTAAGATCGGGCCAGTATACGCTATA | -0.504 | -0.787 | -0.612 | -0.831 | -1.39 | -0.58 | 0.0812 | -0.494 | -0.743 | -0.292 |
| TGAATGATGTTATAAGATCAGGGAACGTTGCAAA | -0.318 | -0.353 | -0.0281 | -0.083 | 0.0619 | 0.0376 | 0.37 | -0.0772 | 0.598 | 0.592 |
| TAGCCTAGGTCATGCGGGCCAGTATGGTGTCGGC | 3.96 | 3.27 | -0.0396 | 1.44 | -0.233 | 3.43 | 1.79 | 2.41 | -0.0378 | 1.2 |
| CCGAGTAGGTTATGGGGGATTCAGGCAACGGTGA | 1.01 | 1.49 | 0.84 | 3.36 | 6.87 | 2.55 | 2.34 | 4.36 | 1.98 | 3.77 |
| TCTATTAGTTGATTTGGGCAACCGAAACAGCGGA | 0.267 | 0.602 | 0.223 | 0.863 | 1.2 | 0.657 | -0.145 | 1.83 | 3.74 | 3.01 |
| CGTCCAATGTCAGCAGGTCAGTGAAAGCGACGTG | 0.418 | 0.255 | -0.0257 | 0.392 | -0.161 | 1.22 | 0.115 | 0.0995 | -0.882 | -0.158 |
| GCTATTAGTTGAAAGGGCAACCGGATGATTCTCG | 0.785 | 0.839 | 0.362 | 0.759 | -0.334 | 2.31 | 2.78 | 4.56 | 2.87 | 4.49 |
| TCGAGTAGGTTACCAATGGAGCATTCAGCTTTCT | -0.291 | 0.37 | -0.758 | -0.00248 | -1.32 | 0.92 | 0.264 | 1.16 | 1.33 | 1.08 |
| TTACCAAGGTGAAGGTCTTTGATCCCTCTGTAGA | 0.557 | 0.55 | -0.405 | 0.371 | -0.742 | 1.64 | 1.37 | 2.45 | 0.89 | 2.12 |
| CATTACGGGTCACGAGGTTATAGCACGACGAGCG | 7.14 | 6.04 | 2.06 | 4.56 | 1 | 6.33 | 8.49 | 7.3 | 4.45 | 6.59 |
